# From publication PMC8384837, “Expanding the binding specificity for RNA recognition by a PUF domain”
# Assays:
# Test in all cases: yeast three-hybrid, YBZ-1, SC-Leu-His + 0.5 mM 3-AT, 4 days
# Conditions in all cases: tags: N-Gal4 AD-HA kept; label: inside an RPR1-promoter hybrid RNA with tandem MS2 sites; ssRNA
# [1] = molecular target: PUM1 PUF domain R7-SRP (Homo sapiens, UniProt Q14671 828-1176, N1080R;E1083P)
# How it was run: (§1)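 Pumilio-1 PUF domain libraries, randomized (NNK) at the three base-contacting residues of each repeat, were co-expressed with matching RNA elements from a centromeric plasmid in strain YBZ-1 (LexA–MS2 coat fusion, HIS3 reporter). Transformants were plated on SC-Leu (input) and SC-Leu-His + 0.5 mM 3-AT (selection) for four days, and repeat regions were PCR-amplified and Illumina-sequenced. The interaction score is the log2 change in variant frequency from input to selection, with pseudocount 1 where absent.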
# [2] = molecular target: PUM1 PUF domain R5-RHD (Homo sapiens, UniProt Q14671 828-1176, C1007R;R1008H;Q1011D)
# How it was run: as §1
# [3] = molecular target: PUM1 PUF domain R8-PYA (Homo sapiens, UniProt Q14671 828-1176, N1122P;Q1126A)
# How it was run: as §1
# [4] = molecular target: PUM1 PUF domain R4-RHS (Homo sapiens, UniProt Q14671 828-1176, N971R;Q975S)
# How it was run: as §1
# [5] = molecular target: PUM1 PUF domain R3-IYG (Homo sapiens, UniProt Q14671 828-1176, C935I;R936Y;Q939G)
# How it was run: as §1
# [6] = molecular target: T1, PUM1 PUF domain R6-TFC (Homo sapiens, UniProt Q14671 828-1176, N1043T;Y1044F;Q1047C)
# T1 sequence: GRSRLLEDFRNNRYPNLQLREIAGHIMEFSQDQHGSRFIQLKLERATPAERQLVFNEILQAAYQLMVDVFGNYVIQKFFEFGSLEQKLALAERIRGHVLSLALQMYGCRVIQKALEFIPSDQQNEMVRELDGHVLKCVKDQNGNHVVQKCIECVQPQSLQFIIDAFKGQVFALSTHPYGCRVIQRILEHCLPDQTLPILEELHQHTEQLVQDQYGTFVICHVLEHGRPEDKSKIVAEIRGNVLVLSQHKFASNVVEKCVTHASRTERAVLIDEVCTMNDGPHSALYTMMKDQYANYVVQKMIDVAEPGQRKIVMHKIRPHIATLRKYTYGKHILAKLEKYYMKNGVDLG
# How it was run: as §1
# [7] = molecular target: PUM1 PUF domain R1-TIE (Homo sapiens, UniProt Q14671 828-1176, S863T;R864I;Q867E)
# How it was run: as §1
# [8] = molecular target: PUM1 PUF domain R8-FHR (Homo sapiens, UniProt Q14671 828-1176, N1122F;Y1123H;Q1126R)
# How it was run: as §1
sequence,measurement,setting,value
GGCUAGAACUAGUGGAUCCCCCGGCGCCCGGCGGCUCGAGCCCGGGUAAGUUUAAAUAGUCUGCAUGCCGCCGGGCGCCAUGCCUGCAGGUCGACUCUAGAAAACAUG,binding signal,[1],3.52 log2 enrichment (interaction score)
GGCUAGAACUAGUGGAUCCCCCGGCGCCCGGCGGCUCGAGCCCGGGUAAGUGUGAAUAGUCUGCAUGCCGCCGGGCGCCAUGCCUGCAGGUCGACUCUAGAAAACAUG,binding signal,[2],5.63 log2 enrichment (interaction score)
GGCUAGAACUAGUGGAUCCCCCGGCGCCCGGCGGCUCGAGCCCGGGUAAGUGUAAAUAGUCUGCAUGCCGCCGGGCGCCAUGCCUGCAGGUCGACUCUAGAAAACAUG,binding signal,[3],2.27 log2 enrichment (interaction score)
same,binding signal,[4],2.87 log2 enrichment (interaction score)
same,binding signal,[5],4.83 log2 enrichment (interaction score)
GGCUAGAACUAGUGGAUCCCCCGGCGCCCGGCGGCUCGAGCCCGGGUAAGUGAAAAUAGUCUGCAUGCCGCCGGGCGCCAUGCCUGCAGGUCGACUCUAGAAAACAUG,binding signal,[6],5.07 log2 enrichment (interaction score)
GGCUAGAACUAGUGGAUCCCCCGGCGCCCGGCGGCUCGAGCCCGGGUAAGUGUACAUAGUCUGCAUGCCGCCGGGCGCCAUGCCUGCAGGUCGACUCUAGAAAACAUG,binding signal,[4],2.12 log2 enrichment (interaction score)
GGCUAGAACUAGUGGAUCCCCCGGCGCCCGGCGGCUCGAGCCCGGGUAAGUGUAAAUUGUCUGCAUGCCGCCGGGCGCCAUGCCUGCAGGUCGACUCUAGAAAACAUG,binding signal,[7],4.28 log2 enrichment (interaction score)
GGCUAGAACUAGUGGAUCCCCCGGCGCCCGGCGGCUCGAGCCCGGGUAAGUGUAACUAGUCUGCAUGCCGCCGGGCGCCAUGCCUGCAGGUCGACUCUAGAAAACAUG,binding signal,[5],0.48 log2 enrichment (interaction score)
GGCUAGAACUAGUGGAUCCCCCGGCGCCCGGCGGCUCGAGCCCGGGUAAGCGUAAAUAGUCUGCAUGCCGCCGGGCGCCAUGCCUGCAGGUCGACUCUAGAAAACAUG,binding signal,[8],3.71 log2 enrichment (interaction score)
